Laboratory results as given in PubChem BioAssay AID1903 (Southern Research Specialized Biocontainment Screening …, 2009).
The whole screen tested about 310,000 compounds, of which about 1,200 (0.39%) were called active. The rule behind the calls is not given here. Only a sample is shown. Potency and affinity values are given separately.

target: Large T antigen (Simian virus 40) (UniProt P03070); assay: TAg ATPase/helicase activity blockers – biochemical (AID 1903); details: SV40 large T antigen ATPase/helicase inhibition assay; at 20 µM; active compounds read high
Sequence (P03070 whole entry, looked up): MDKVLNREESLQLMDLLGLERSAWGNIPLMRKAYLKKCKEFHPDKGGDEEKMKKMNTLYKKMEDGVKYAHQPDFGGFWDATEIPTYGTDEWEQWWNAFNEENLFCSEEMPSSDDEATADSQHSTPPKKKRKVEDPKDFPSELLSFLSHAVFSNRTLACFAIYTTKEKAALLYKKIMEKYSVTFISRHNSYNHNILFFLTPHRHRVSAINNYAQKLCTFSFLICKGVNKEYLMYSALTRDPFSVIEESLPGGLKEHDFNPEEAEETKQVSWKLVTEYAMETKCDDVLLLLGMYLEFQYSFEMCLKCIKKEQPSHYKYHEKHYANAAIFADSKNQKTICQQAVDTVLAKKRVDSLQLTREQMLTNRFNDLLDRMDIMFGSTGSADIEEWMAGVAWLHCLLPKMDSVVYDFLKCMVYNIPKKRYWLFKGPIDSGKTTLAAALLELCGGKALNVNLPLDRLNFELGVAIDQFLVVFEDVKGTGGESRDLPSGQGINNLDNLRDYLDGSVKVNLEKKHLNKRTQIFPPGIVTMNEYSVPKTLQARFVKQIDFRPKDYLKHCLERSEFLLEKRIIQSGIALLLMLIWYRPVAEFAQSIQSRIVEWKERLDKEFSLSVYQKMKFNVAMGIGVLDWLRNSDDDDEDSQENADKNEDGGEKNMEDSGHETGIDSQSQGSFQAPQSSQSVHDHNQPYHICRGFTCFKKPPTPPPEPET

inhibition, inactive:
C/C(=N\NC(=O)C(C)Sc1ccccc1)C(C)(C)C (centres undefined) 17.5%
CC(CCc1ccc(O)cc1)NCc1ccc(Br)cc1 (centres undefined) 3.95%
OCCc1ccc(O)cc1 27%
N/C(=N\OC(=O)Cc1cccs1)c1cccc([N+](=O)[O-])c1 3.85%
COc1cc(Br)c(C2C(C#N)=C(N)Oc3n[nH]c(-c4cccnc4)c32)cc1OC (centres undefined) 18.6%
COc1cc(OC)cc(C2C(C#N)=C(N)Oc3n[nH]c(-c4cccnc4)c32)c1 (centres undefined) 16.8%
COc1cc(OC)c2c(c1)C(=O)OC2OC (centres undefined) 2.96%
CC(NC(=O)CS(=O)(=O)c1ccccc1)c1ccccc1 (centres undefined) 25%
O=C(c1ccc2ccccc2c1)N1CCCC1 0.92%
O=C(c1cccc(-c2ccc(O)cc2)c1)N1CCN(c2ccc(F)cc2)CC1 1.57%
O=C(c1ccc2ncsc2c1)N1CCN(c2ccccc2Cl)CC1 11.3%
O=C(c1ccc2ncsc2c1)N1CCCCC1 18.2%
COc1ccc(-c2cccc(C(=O)N3CCOCC3)c2)cc1 9.81%
O=C(c1ccc2ccccc2c1)N1CCN(c2ccccc2)CC1 10.3%
CCOC(=O)c1nn(-c2ccc(F)cc2)c(=O)cc1OCC(=O)N1CCN(c2ccccc2)CC1 5.17%
CCN(CC)C(=O)C[n+]1ccc(C(N)=O)cc1 4.68%
Fc1ccccc1/C=N/n1c(COc2ccccc2)n[nH]c1=S 6%
Cc1cc(Br)cc(Cl)c1OCC(=O)NC(=O)NCc1ccccc1 1.39%
CCN1C(=O)[C@H]2[C@@H](c3ccc(C)cc3)N3C(=O)N(c4ccc(C(F)(F)F)cc4)C(=O)[C@@]3(Cc3ccccc3)[C@H]2C1=O 4.67%
CC(C)C[C@H](NC(=O)CCn1nnc2ccccc2c1=O)C(=O)O 9.82%
O=C(O)CNC(=S)N(Cc1ccccc1F)C1CCCCC1 4.15%
O=C(Oc1ccc(-c2cnc3ccccc3n2)cc1)c1cccc([N+](=O)[O-])c1 3.96%
O=C(Oc1ccc(-c2cnc3ccccc3n2)cc1)c1cc([N+](=O)[O-])ccc1Cl 7.12%
COCC(C)NC(=O)c1noc2c1CCc1cc(OC)ccc1-2 (centres undefined) -0.97%
CCOc1ccc(NCc2cc3cc(OC)ccc3[nH]c2=O)cc1 28.1%
Cc1ccc2nc(-c3ccccc3N)[nH]c2c1 -2.07%
Cc1ccc2nc(-c3cccc(N)c3)[nH]c2c1 5.37%
CCOC(=O)c1c(S(=O)(=O)NCc2ccc(C)o2)c(C)n(C)c1C 2.28%
COc1ccc(CCC(=O)Nc2ccc(N3CCOCC3)cc2)cc1 8.67%
c1cc(CNc2ccc(N3CCOCC3)cc2)ccn1 1.95%
COc1ccc(OCC(=O)Nc2ccc(N3CCOCC3)cc2)cc1 12.4%
CC(C)c1ccc(CNc2ccc(N3CCOCC3)cc2)cc1 9.24%
COc1cccc2cc(C(=O)N(Cc3cccs3)CC3CCCO3)c(=O)oc12 (centres undefined) 5.05%
CCn1cc(C2=NC(c3ccccc3)CO2)c2ccccc21 (centres undefined) 14.4%
Cc1ccc(Sc2ncnc(N)c2[N+](=O)[O-])cc1 2.16%
CNc1cc(Cl)nc(SC)n1 5.2%
CSc1nc(Cl)cc(Nc2ccccc2N)n1 22%
CCNC(=O)O/N=C1\CCCCC1c1ccc([N+](=O)[O-])cc1[N+](=O)[O-] (centres undefined) 11.8%
N#C/C(=C\c1coc2ccccc2c1=O)C(N)=S 11.5%
O=C1NN(c2ccccc2)C(=O)/C1=C\c1coc2ccc(O)cc2c1=O 51.3%
COc1ccc(CCNC(=O)C/C(C)=N/NC(=O)C23CC4CC(CC(C4)C2)C3)cc1OC 5.44%
COC(=O)C1=C(C)N(Cc2ccco2)C(=O)/C1=C\c1ccc(N(C)C)cc1 3.05%
COc1ccc(NC(=O)CC2C(=O)N(Cc3ccco3)C(=S)N2C(C)C)cc1 (centres undefined) 12%
COC(=O)C1=C(C)N(Cc2ccco2)C(=O)/C1=C\c1ccc([N+](=O)[O-])cc1 31.3%
COc1ccc(-n2c(C)cc(/C=C3\SC(=S)N(Cc4ccco4)C3=O)c2C)cc1 2.87%
COc1ccc(N2C(=O)CC(c3cc(OC)c(OC)c(OC)c3)CC2=O)cc1 8.69%
COC(=O)c1nn(-c2nc(-c3ccc(OC)c(OC)c3)cc(C(F)(F)F)n2)cc1[N+](=O)[O-] 9.35%
O=C1NN(c2ccccc2)C(=O)/C1=C/c1ccc(Sc2ccc(Cl)cc2)o1 11.2%
COC(=O)c1ccc(N2NC(=O)/C(=C/c3ccc(-c4ccc(Cl)c(C(=O)O)c4)o3)C2=O)cc1 37%
O=C1NN(c2cccc(Br)c2)C(=O)/C1=C/c1ccc(-c2cc([N+](=O)[O-])ccc2O)o1 38.2%
N=C1/C(=C\c2ccc(-c3cc(Cl)cc(Cl)c3)o2)C(=O)N=C2SC=C(c3ccccc3)N12 -1.62%
Cc1ccc(Sc2ccc(/C=C3/C(=O)NN(c4ccccc4)C3=O)o2)cc1 20.1%
O=C1NN(c2ccc(Cl)c(Cl)c2)C(=O)/C1=C/c1ccc(-c2ccccc2C(=O)O)o1 28.4%
COc1ccc(Sc2ccc(/C=C3\C(=O)NN(c4ccccc4)C3=O)o2)cc1 32.2%
N=C1/C(=C\c2ccc(-c3cccc(Cl)c3)o2)C(=O)N=C2SC=C(c3ccccc3)N12 7.39%
COc1ccccc1N1CCN(CC(O)c2ccccc2)CC1 (centres undefined) -5.22%
CC(=O)Nc1nc2ccc(S(=O)(=O)N3CCCCC3)cc2s1 11.1%
CCSC1=NCCN1S(=O)(=O)c1ccc(NC(C)=O)cc1 4.92%
CN(C(=O)c1ccc2c(c1)CCN2S(C)(=O)=O)c1ccccc1 -0.23%
Cc1cc(C)c2c(=O)[nH]c(SCc3ccccc3C)nc2n1 1.53%
CCC(=O)Oc1ccc(C(=O)Nc2cccc(NC(=O)c3ccco3)c2)cc1 -2.07%
Cc1ccc(OCC(=O)Nc2ccc(F)cc2)c([N+](=O)[O-])n1 6.19%
Cc1ccc(NC(=O)C2CCN(S(=O)(=O)c3cnc[nH]3)CC2)cc1C 12%
COc1ccccc1OCC(=O)Nc1nonc1NC(=O)COc1ccccc1OC 11.7%
CC(=O)Nc1ccc(N2CC(C)(C)C2=O)cc1 14.5%
COc1ccc(F)cc1S(=O)(=O)N1CCCC(C)C1 (centres undefined) 4.43%
OCCC1CN(Cc2cccc(C(F)(F)F)c2)CCN1Cc1ccccc1 (centres undefined) 5.73%
O=Cc1ccc(-c2cccc(C(=O)O)c2)o1 8.85%
O=C1NN(c2ccccc2)C(=O)/C1=C/c1ccc(Sc2cccc3ccccc23)o1 9.56%
CCSc1ccccc1C(=O)N1CCN(c2ccccc2F)CC1 4.24%
CC(C)c1ccc(C2/C(=C(\O)c3ccc4c(c3)OCCO4)C(=O)C(=O)N2CCN2CCOCC2)cc1 (centres undefined) 10.8%
Cc1ccc2nc(/C(C#N)=C/c3ccc(O)c(O)c3)[nH]c2c1 36.8%
N#C/C(=C\c1ccncc1)c1nc2ccccc2[nH]1 -51.6%
Cn1c(CSCc2ccc(F)cc2)nnc1SCC(=O)N1CCN(c2ccccc2)CC1 29.3%
CC1=CN2C(=NC(=O)CC2(C)C(=O)N(CC(=O)NC2CCCC2)Cc2ccccc2)C=C1 (centres undefined) 3.88%
Oc1ccc(Nc2nc(-c3ccc4ccccc4c3)cs2)cc1 35.8%
CCCc1cc(=O)[nH]c(Nc2ccc(Cl)cc2)n1 16.6%
Cc1c(O)c2ccccc2oc1=O 8.49%
COc1c(CC=C(C)C)c(O)cc2oc(=O)c3c4ccc(O)cc4oc3c12 21.6%
O=C1C=C(NC2CC2)C2(CCCCC2)O1 6.12%
C=CCN1C(=O)C2C3C=CC(C2C1=O)C1C2C(=O)N(CC=C)C(=O)C2C31 (centres undefined) 0.93%
Cc1oc2c(C)c(O)ccc2c(=O)c1-c1cnn(-c2ccccc2)c1 12.9%
Cc1oc2cc(O)ccc2c(=O)c1-c1cnn(-c2ccccc2)c1 1.6%
CC(C)N1C(=O)CCC1C(=O)NCc1ccco1 (centres undefined) 10.9%
CCOC(=O)C1=C(CC)Nc2ccccc2N=C1NC(=O)Cn1cnc2ccccc2c1=O -2.64%
S=C(NCC1CCCO1)N1CCN(c2ccccc2)CC1 (centres undefined) 8.18%
CC(C)(C)OC(=O)NCCCC[C@H](NC(=O)c1nc[nH]c1C(=O)NC1CCN(C(=O)OC(C)(C)C)CC1)C(=O)OC(C)(C)C 3.23%
O=[N+]([O-])c1cccc(-c2ncc3ccccn23)c1 -2.83%
Nc1c(-c2cccc([N+](=O)[O-])c2)nc2ccccn12 15.8%
Cc1cc(NC(=O)CSCC(=O)Nc2cc(C(F)(F)F)ccc2N2CCCC2)no1 4.79%
Nc1ncnc2c1ncn2CCOc1ccccc1 3.18%
O=C(N/N=C/c1ccc(O)c(Br)c1)c1cc2c(ccc3ccccc32)o1 -8.03%
O=C(N/N=C/c1cc(Cl)c(O)c(Cl)c1)c1cc2c(ccc3ccccc32)o1 29.3%
O=C(CCc1ccccc1)NNC(=O)c1ccccc1F 10.9%
